Data reported in PubChem BioAssay (NCATS).
Values joined by “and” are separate entries in the source; they are usually repeats but may differ in a detail not shown here. Identical values can stand only once. Results filed as inconclusive are left out. Active and inactive are the calls of the source. Calls follow the shape of the dose curve; as a rule, active = well fitted curve in the direction sought with a large enough effect; inconclusive = small, poorly fitted or top-dose-only effect, or another doubt; inactive = no such curve, though single readings can be large; an effect the other way counts as inactive or inconclusive.

Columns and labels:
[1] = system: Zika virus NS2B-NS3 protease (unlinked complex); test: Primary screen GU Rhodamine qHTS for Zika virus inhibitors: Unlinked NS2B-NS3 protease assay (AID 1347159); also: nearly all actives have a fitted effect of over 60% in size
In short: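 A qHTS format was used, with compound concentrations ranging up to 114 microM. Each compound was preincubated with 25 nM NS2B-NS3 protease, and the substrate was then added at 1.5 microM. Curves were fitted with a 4-parameter Hill model.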

[2] = system: Zika virus NS2B-NS3 protease (linked construct); test: Primary screen NINDS Rhodamine qHTS for Zika virus inhibitors (AID 1347160); also: nearly all actives have a fitted effect of over 55% in size
In short: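 Kinetic fluorescence (Ex 480 nm, Em 540 nm) over 15 min with 1.5 microM Rhodamine110 peptide and 25 nM linked protease.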

[3] = target: Calcium and integrin-binding protein 1 (Homo sapiens) (UniProt Q99828); test: Primary qHTS for Identification of Calcium Integrin Binding Protein 1 (CIB1) Competitor (AID 1508620);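 also: GST tagged CIB1 binding a fluorescein labelled alphaIIb integrin peptide tracer; top concentration of the series differs between compounds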
In short: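 CIB1-GST (1 uM final) and compound incubated 15 min at room temperature before adding FITC-alphaIIb peptide tracer (100 nM final). Competition for binding read by fluorescence polarization (ex 480, em 540) after another 15 min at room temperature.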

[4] = Primary qHTS for inhibitors of nuclear receptor binding SET domain protein 2 (NSD2) in an isogenic RCH-ACV NSD2 p.E1099K mutant (9B) (AID 1645876); also: nearly all actives have a fitted effect of over 70% in size; also: potency is read from the fitted curve at half-maximal effect
[5] = target: Luciferin 4-monooxygenase (Photinus pyralis) (UniProt P08659); test: Primary firefly luciferase (FLuc) qHTS assay for identification of artifact compounds. (AID 1845220); also: nearly all actives have a fitted effect of over 60% in size; also: potency is read from the fitted curve at half-maximal effect
In short: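 Compounds sat 15 min at room temperature with 10 uM luciferin and 10 uM ATP (pH 7.6 Tris acetate). Firefly luciferase (10 nM final) was then added, and luminescence was read 5 min later. Data normalized to no-enzyme and DMSO controls were Hill-fitted.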

[6] = system: Nanoluciferase (engineered Oplophorus gracilirostris luciferase); test: Primary Nanoluciferase (NLuc) qHTS assay for identification of artifact compounds. (AID 1845222); also: potency is read from the fitted curve at half-maximal effect
In short: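 Luminescence from secreted NLuc (filtered, 1:55-diluted S16 cell medium) read 5 min after Nano-Glo substrate; compounds preincubated 15 min, RT. Hill fits of inhibition normalized to DMSO and no-enzyme.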

[7] = Primary redox qHTS assay for identification of artifact compounds. (AID 1845223)
In short: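 Amplex Red (25 uM) and HRP (250 mU/mL) in HBSS, with compounds for 15 min, then 250 uM DTT for 30 min, room temperature, dark. Fluorescence 525/598 nm read; normalized to DMSO and 10 uM DA3003; Hill fit.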

[8] = system: C33A; test: Primary qHTS to identify gynecologic anti-cancer compounds using libraries of approved drugs and bioactive compounds (AID 1345084); details: Gynecologic cancer cell panel viability, ATPlite luminescence, 48 h; series mostly up to 57.5 µM; also: nearly all actives have a fitted effect of over 55% in size; also: potency is read from the fitted curve at half-maximal effect
In short: (§1)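 Five-point cytotoxicity, 48 h drug exposure at 37 C, 5% CO2, on cells seeded 16 h beforehand. ATP content read by ATPlite luminescence.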

[9] = system: CASKI; test: as above; details: Gynecologic cancer cell panel viability, ATPlite luminescence, 48 h; series mostly up to 57.5 µM
In short: as §1

[10] = system: Es-2; test: as above; details: Gynecologic cancer cell panel viability, ATPlite luminescence, 48 h; series mostly up to 57.5 µM
In short: as §1

[11] = system: HeLa; test: as above; details: Gynecologic cancer cell panel viability, ATPlite luminescence, 48 h; series mostly up to 57.5 µM
In short: as §1

[12] = system: Hek293T; test: as above; details: Gynecologic cancer cell panel viability, ATPlite luminescence, 48 h, control line for the selectivity index; series mostly up to 57.5 µM
In short: as §1

[13] = system: JEG-3; test: as above; details: Gynecologic cancer cell panel viability, ATPlite luminescence, 48 h; series mostly up to 57.5 µM
In short: as §1

[14] = system: OV90; test: as above; details: Gynecologic cancer cell panel viability, ATPlite luminescence, 48 h; series mostly up to 57.5 µM
In short: as §1

[15] = system: Tov-21-G; test: as above; details: Gynecologic cancer cell panel viability, ATPlite luminescence, 48 h; series mostly up to 57.5 µM
In short: as §1

[16] = system: Tov112D; test: as above; details: Gynecologic cancer cell panel viability, ATPlite luminescence, 48 h; series mostly up to 57.5 µM
In short: as §1

[17] = Primary qHTS for inhibitors of nuclear receptor binding SET domain protein 2 (NSD2) in an RCH-ACV wild type WT cells (2C) (AID 1645877); also: nearly all actives have a fitted effect of over 70% in size; also: potency is read from the fitted curve at half-maximal effect
[18] = target: Glutathione peroxidase 1 (Homo sapiens) (UniProt P07203); test: Primary qHTS Assay for Inhibitors of Recombinant Selenoprotein Glutathione Peroxidase 1 (GPX1) (AID 1845191); also: nearly all actives have a fitted effect of over 65% in size; also: potency is read from the fitted curve at half-maximal effect
In short: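 10 nM GPX1 + cpd, 30 min RT; start w/ 1 mM GSH, 0.5 mM cumene hydroperoxide, 0.5 mM NADPH, 100 nM GR, 0.01% BSA; buffer 50 mM Tris-HCl pH 7.5, 2 mM EDTA, 150 mM NaCl; Fl 340/450, 0 & 15 min.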

[19] = target: Phospholipid hydroperoxide glutathione peroxidase GPX4 (Homo sapiens) (UniProt P36969); test: Primary qHTS Assay for Inhibitors of Recombinant Selenoprotein Glutathione Peroxidase 4 (GPX4) (AID 1845192); details: outcome: dose series up to 50 µM unless noted; also: nearly all actives have a fitted effect of over 65% in size; also: potency is read from the fitted curve at half-maximal effect
In short: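 NADPH consumption, followed by fluorescence at 340/450 nm between 0 and 15 min, reports GPX4 activity via coupled glutathione reductase (100 nM). Enzyme 200 nM was pre-exposed to compound 30 min; 0.5 mM cumene hydroperoxide and 1 mM GSH served as substrates.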

[20] = system: PA-1; test: Primary qHTS to identify gynecologic anti-cancer compounds using libraries of approved drugs and bioactive compounds (AID 1345084); details: Gynecologic cancer cell panel viability, ATPlite luminescence, 48 h; series mostly up to 57.5 µM; also: nearly all actives have a fitted effect of over 55% in size; also: potency is read from the fitted curve at half-maximal effect
In short: as §1

Measured: Potency

Chain of Phospholipid hydroperoxide glutathione peroxidase GPX4 (Homo sapiens) (P36969 whole entry, looked up): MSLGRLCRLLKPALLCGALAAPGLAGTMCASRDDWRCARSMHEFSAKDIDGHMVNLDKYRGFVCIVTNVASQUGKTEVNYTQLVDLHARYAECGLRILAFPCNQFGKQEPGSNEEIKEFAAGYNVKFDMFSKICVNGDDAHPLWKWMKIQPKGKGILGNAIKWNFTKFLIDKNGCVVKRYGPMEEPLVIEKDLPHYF
Chain of Glutathione peroxidase 1 (Homo sapiens) (P07203 whole entry, looked up): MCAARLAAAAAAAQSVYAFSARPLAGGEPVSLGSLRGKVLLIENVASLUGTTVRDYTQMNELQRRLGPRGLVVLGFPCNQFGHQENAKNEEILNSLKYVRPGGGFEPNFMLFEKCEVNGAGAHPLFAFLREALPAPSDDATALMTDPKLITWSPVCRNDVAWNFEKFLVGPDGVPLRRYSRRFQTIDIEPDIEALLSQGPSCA
Chain of Calcium and integrin-binding protein 1 (Homo sapiens) (Q99828 whole entry, looked up): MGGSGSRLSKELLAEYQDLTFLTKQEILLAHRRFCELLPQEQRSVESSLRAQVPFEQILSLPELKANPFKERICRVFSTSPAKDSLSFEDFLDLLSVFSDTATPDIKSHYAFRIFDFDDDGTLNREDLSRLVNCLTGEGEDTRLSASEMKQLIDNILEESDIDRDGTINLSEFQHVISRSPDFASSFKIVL

O=C(CC1NCCC[C@H]1O)Cn1cnc2cc(Br)c(Cl)cc2c1=O (stereo not given in full)
not listed: [17] | [18] | [19] | [20]
inactive: all other assays above

C=C1C(=O)O[C@@H]2/C=C(/C)CC3C=C(C[C@H](OC(=O)/C(C)=C\C)[C@@H]12)C(=O)O3 (stereo not given in full)
active: [4] 16 µM | [17] 3.58 µM
not listed: [1] | [3] | [12]
inactive: all other assays above

COc1cc(-c2cc(-c3cccc(O)c3)cnc2N)cc(OC)c1OC
active: [4] 10.3 µM | [17] 12.9 µM
not listed: [1] | [15] | [16] | [19]
inactive: all other assays above

Cc1nnsc1C(=O)Nc1ccc(-n2nc(C(F)(F)F)cc2C(F)(F)F)cc1
active: [4] 20.5 µM | [17] 11.5 µM
not listed: [1] | [2] | [3] | [7]
inactive: all other assays above

O=C(Nc1cccc(C(F)(F)F)c1)c1ccccc1NCc1ccncc1
inactive: [1] | [2] | [5] | [6] | [7] | [8] | [9] | [11] | [13] | [14] | [15]

CCC(=O)Nc1cccc(Oc2nc(Nc3ccc(N4CCN(C)CC4)cc3OC)ncc2Cl)c1
active: [4] 16.3 µM | [17] 14.5 µM
not listed: [1] | [7] | [15] | [20]
inactive: all other assays above

CN(C)CC(=O)Nc1ccc2[nH]c(=O)c3ccccc3c2c1
active: [4] 20.5 µM | [17] 23 µM
not listed: [12] | [15] | [18] | [19] | [20]
inactive: all other assays above

CC1(C)SC2C(NC(=O)[C@H](NC(=O)N3CCNC3=O)c3ccccc3)C(=O)N2C1C(=O)O (stereo not given in full)
not listed: [1] | [2] | [7]
inactive: all other assays above

Fc1ccccc1CNCc1ccc(-c2ccnc3[nH]ccc23)cc1
active: [4] 16.3 µM | [17] 11.5 µM | [18] 25.5 µM | [19] 16.1 µM
not listed: [1]
inactive: all other assays above

C[C@@H](CN1CCC(n2c(=O)[nH]c3cc(Cl)ccc32)CC1)NC(=O)c1ccc2ccccc2c1
active: [4] 10.3 µM | [17] 16.3 µM
not listed: [14] | [20]
inactive: all other assays above

C[C@H](NC(=O)C(C)(C)Oc1ccc(C(F)(F)F)cn1)[C@@H](Cc1ccc(Cl)cc1)c1cccc(C#N)c1
active: [4] 16.3 µM | [17] 20.5 µM
not listed: [7] | [11] | [12]
inactive: all other assays above

CC[C@H](C)[C@H]1O[C@]2(CC[C@@H]1C)C[C@@H]1C[C@@H](C/C=C(\C)[C@@H](O[C@H]3C[C@H](OC)[C@@H](O[C@H]4C[C@H](OC)[C@@H](O)[C@H](C)O4)[C@H](C)O3)[C@@H](C)/C=C/C=C3\CO[C@@H]4[C@H](O)C(C)=C[C@@H](C(=O)O1)[C@]34O)O2
active: [4] 20.5 µM | [17] 9.16 µM
not listed: [1] | [12] | [18]
inactive: all other assays above

COc1ccc(-c2nc(-c3cc(C(F)(F)F)cc(C(F)(F)F)c3)n(Cc3ccc(C(N)=O)cc3)c2-c2ccc(OC)cc2)cc1
not listed: [2] | [12]
inactive: all other assays above

CC(C)n1cnc2c(Nc3cccc(Cl)c3)nc(NCCO)nc21
active: [4] 11.5 µM | [17] 8.17 µM
not listed: [7] | [15] | [18]
inactive: all other assays above

COc1ccc2c(c1)CN(C(=O)CCN1CCC(Cc3ccccc3)CC1)CCS2
active: [4] 11.2 µM | [17] 10 µM | [14] 6.31 µM
not listed: [1] | [7]
inactive: all other assays above

c1ccc(-c2cnc(Nc3ccc(OCCN4CCCC4)cc3)s2)cc1
active: [4] 9.16 µM | [17] 9.16 µM | [5] 23.9 µM
not listed: [14] | [15] | [20]
inactive: all other assays above

C=C1C(=O)O[C@@H]2[C@H]1[C@H](O)C[C@]1(C)[C@@H](O)CC=C(C)[C@@H]21
active: [4] 11.5 µM | [17] 7.28 µM
not listed: [1] | [3] | [15]
inactive: all other assays above

CNc1nc(-c2ccc3c(N)n[nH]c3c2)cc(N2CC(C(=O)NC3CCCCC3)CCC2C)n1 (stereo not given)
active: [4] 0.578 µM | [17] 1.15 µM
not listed: [12] | [13] | [14] | [15] | [20]
inactive: all other assays above

COc1cc2nc(-c3cc(F)ccc3O)nc(N[C@@H]3CNC[C@H]3C(C)(C)O)c2cc1OC
active: [4] 4.59 µM and 1.48 µM | [17] 4.09 µM and 1.66 µM
not listed: [7]
inactive: all other assays above

COc1ccc(C2(CNC(=O)[C@](C)(Cc3c[nH]c4ccccc34)NC(=O)Nc3ccc([N+](=O)[O-])cc3)CCCCC2)nc1
active: [17] 20.5 µM
not listed: [1] | [4]
inactive: all other assays above

CCN(CC)Cc1cccc(/C=C/c2nc3ccc(F)cc3c(=O)n2-c2ccccc2Cl)n1
active: [4] 14.5 µM | [17] 12.9 µM
not listed: [7] | [14] | [15] | [16] | [20]
inactive: all other assays above

CCCCC(=O)N(Cc1ccc(-c2ccccc2-c2nn[nH]n2)cc1)C(C(=O)O)C(C)C (stereo not given)
not listed: [1] | [3] | [6] | [18]
inactive: all other assays above

CCCCc1nc(C)c(CC(=S)N(C)C)c(=O)n1Cc1ccc(-c2ccccc2-c2nn[nH]n2)cc1
active: [6] 16.9 µM
not listed: [1] | [18]
inactive: all other assays above

CNc1cc(OC)c(C(=O)N[C@@H]2CCN(Cc3ccccc3)[C@@H]2C)cc1Cl
active: [4] 20.5 µM
not listed: [14] | [17] | [18]
inactive: all other assays above
